The campaign covered roughly 1,500 compounds. About 460 (31%) were called active. Not shown: some 1% with an inconclusive outcome.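 Rule for the calls: active = curve reaches 40% activation over neutral controls at an AC40 no higher than the top valid tested concentration; inconclusive = no clear call, values can overlap the other calls; inactive = signal moving opposite to the expected increase, and the rest.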 A selection follows. Potency and affinity values are given separately.
Assay: activators of glucose-dependent insulin secretion, dose response, cell-based, INS-1E, Gaussia luciferase, luminescence, cherry-pick, set 2 (AID 977607);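 note: 0% = median of the plate neutral control wells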
Conditions: INS-1E GLuc insulin secretion reporter, 2-3 h, active compounds read high; at 35 µM, 100% = signal doubled over neutral wells unless noted

Max activation, inactive:
Cc1ccc(-c2cc(C(=O)Nc3nn[nH]n3)c3ccccc3n2)c(C)c1 -12.2% [at 1.2 µM, 100% = signal doubled over neutral wells]
Cc1ccc2c(c1)C=CC(C#N)N2C(=O)c1ccccc1 (stereo unspecified) 36.1%
O=C(COc1nncc2ccccc12)NCC(F)(F)F 25.7%
Cc1ccc(C(OCC(O)CNCc2ccc(F)cc2)c2ccccc2)cc1 (stereo unspecified) 97.1%
CCOC(=O)CN1C(=O)[C@]2(OCCC=C[C@H]2C)c2ccccc21 33.6%
C1CCN(CCCNC2C3CC4CC(C3)CC2C4)C1 (stereo unspecified) -11.8% [at 0.0016 µM, 100% = signal doubled over neutral wells]
CCc1nc2c(nnn2Cc2ccc(F)cc2)c(=O)[nH]1 -16% [at 0.42 µM, 100% = signal doubled over neutral wells]
COc1ccc(-c2cc(-c3ccco3)[nH]c(=O)c2C#N)cc1OC -12.7% [at 3.8 µM, 100% = signal doubled over neutral wells]
COc1ccc(CC(=O)N2CCc3cc(OC)c(OC)cc3C2)cc1 20%
O=C(Nc1nnc(CCS(=O)(=O)c2ccc3ccccc3c2)s1)c1cccs1 -24% [at 0.015 µM, 100% = signal doubled over neutral wells]
O=C(Nc1ccc(NC(=O)c2cccs2)cc1)c1ccc(Br)o1 -18.3% [at 0.135 µM, 100% = signal doubled over neutral wells]
CC1(C)N=C(c2ccccc2)C(c2ccccc2)=N1 33.2%
CCOc1ncccc1C(=O)OCC(=O)NCCc1ccc(S(N)(=O)=O)cc1 -12.8% [at 0.046 µM, 100% = signal doubled over neutral wells]
Cc1ccc(-n2cc(CNCCCn3ccnc3C)c(-c3ccc(F)cc3)n2)cc1 -12.6% [at 1.2 µM, 100% = signal doubled over neutral wells]
CCOC(=O)c1cc(-c2ccncc2)nc2c1c(C)nn2-c1ccccn1 -16.4% [at 0.005 µM, 100% = signal doubled over neutral wells]
CCOC(=O)Cn1nc(-c2ccccc2)c(-c2ccccc2)nc1=O -19.8% [at 0.005 µM, 100% = signal doubled over neutral wells]
COc1ccc(S(=O)(=O)N(C)c2ccc(C(=O)N3CCCC3)cc2)cc1OC -12.8% [at 3.8 µM, 100% = signal doubled over neutral wells]
O=C(O)c1ccc(S(=O)(=O)N2CCC3(CC2)CC(=O)c2ccccc2O3)cc1 -16.3% [at 1.2 µM, 100% = signal doubled over neutral wells]
CCCN1C[C@@H](C)[C@@H](OC)CN(C)C(=O)c2ccc(NC(=O)c3cccc(F)c3)cc2OC[C@H]1C -15.7% [at 0.005 µM, 100% = signal doubled over neutral wells]
O=C(Nc1cccc(Cl)c1)c1cnn2cccnc12 29.7%
CCc1nc2ccc(C(=O)NCCCN3CCCC3=O)cn2c1N(CCC(C)C)CCN(C)C -19.8% [at 0.42 µM, 100% = signal doubled over neutral wells]
CC(=O)c1cccc(-c2csc3ncnc(Sc4nnnn4C)c23)c1 -11.8% [at 0.005 µM, 100% = signal doubled over neutral wells]
CCN(CC)C(=O)C1(P(=O)(c2ccccc2)c2ccccc2)CCC1 -17.4% [at 0.42 µM, 100% = signal doubled over neutral wells]
O=C(c1ccco1)N(Cc1ccc(Cl)cc1)C1CCS(=O)(=O)C1 (stereo unspecified) 17.8%
O=c1c(Cc2ccc(Cl)cc2Cl)c(O)ccn1CC(F)(F)F 17.3%
CCn1nnnc1NCc1ccc(OCc2c(F)cccc2Cl)c(OC)c1 -22.7% [at 1.2 µM, 100% = signal doubled over neutral wells]
COc1ccc(CNC(=O)C2Cc3c(-c4ccccc4)ccnc3O2)cc1OC (stereo unspecified) -21.6% [at 11 µM, 100% = signal doubled over neutral wells]
C/C(Cl)=C\Cn1c(N2CCCC2)nc2c1c(=O)n(C)c(=O)n2C -30.4% [at 1.2 µM, 100% = signal doubled over neutral wells]
CCNc1nc(NCC)nc(N(C#N)C(C)C)n1 28.6% [at 11 µM, 100% = signal doubled over neutral wells]
Cc1nc2ccccc2c2nc(NC(=O)C(F)(F)F)nn12 -15.5% [at 11 µM, 100% = signal doubled over neutral wells]
CN(C)c1ccc(/C=N/NC(=O)c2ccccc2Cl)cc1 -9.59% [at 0.046 µM, 100% = signal doubled over neutral wells]
CC(C)Oc1ccc(Br)cc1C(=O)N/N=C/c1c[nH]c2ccccc12 -45.1%
NC(=O)c1ncn([C@@H]2O[C@H](C(=O)N[C@H](Cc3ccccc3)C(=O)O)[C@@H](O)[C@H]2O)n1 -32.5%
COc1ccc(N2CCN(C(c3cccs3)C(C)NC(=O)C(=O)N3CCOCC3)CC2)cc1 (stereo unspecified) -16.6% [at 3.8 µM, 100% = signal doubled over neutral wells]
Cc1ccc(NC(=O)CC2S/C(=N/N=C/c3c[nH]c4ccccc34)NC2=O)cc1 (stereo unspecified) 19.8% [at 3.8 µM, 100% = signal doubled over neutral wells]
Cc1ccc(CC2S/C(=N/c3ccccn3)NC2=O)cc1 (stereo unspecified) -16.1% [at 0.42 µM, 100% = signal doubled over neutral wells]

— PubChem BioAssay AID977607 (Broad Institute, 2014)
